Most compounds without a hit are left out; they make up all but 2.1% or so of the library.
D2 PAM-1 – HTS Assay for Positive Allosteric Modulators of the Human D2 Dopamine Receptor: Primary Screen for Potentiators; D(2) dopamine receptor (Homo sapiens), P14416; HEK293 T-REx D2, calcium flux, EC20 dopamine potentiation; potentiation, % at 10 µM; 340,000 compounds, 0.34% hits; AID 485347, 2010;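 active = potentiation over 3 SD above the plate norm, cut at about 30% in these data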
Target sequence (P14416 whole entry, looked up): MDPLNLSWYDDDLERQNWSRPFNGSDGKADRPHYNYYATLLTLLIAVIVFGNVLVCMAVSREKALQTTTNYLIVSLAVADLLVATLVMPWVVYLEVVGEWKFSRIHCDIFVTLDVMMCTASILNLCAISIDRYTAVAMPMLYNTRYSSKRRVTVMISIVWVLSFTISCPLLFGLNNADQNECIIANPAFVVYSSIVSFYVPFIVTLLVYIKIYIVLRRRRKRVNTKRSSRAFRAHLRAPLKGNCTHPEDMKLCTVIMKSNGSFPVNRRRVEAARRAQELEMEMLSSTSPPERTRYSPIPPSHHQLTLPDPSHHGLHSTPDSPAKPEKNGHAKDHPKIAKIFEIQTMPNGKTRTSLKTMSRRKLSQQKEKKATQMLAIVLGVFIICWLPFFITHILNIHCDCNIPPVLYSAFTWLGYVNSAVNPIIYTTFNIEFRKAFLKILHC
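Potentiation of an EC20 dopamine calcium response is measured in a force-coupled, tetracycline-inducible Hek293 Trex D2 line. Compound-only kinetic reads over 180 s flag agonists before dopamine addition.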
D2 ag-1 – Beta-Arrestin HTS for Positive Allosteric Modulators of the Human D2 Dopamine Receptor: Agonists; D(2) dopamine receptor (Homo sapiens), P14416; DiscoveRx PathHunter D2 beta-arrestin, luminescence, 90 min; 100% = 57 uM dopamine signal; activation, % (no concentration beside the values); 360,000 compounds, 0.084% hits; in the data active = activation above about 40%; inconclusive = between about 15% and that limit
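Agonist mode: compounds alone added to overnight-plated D2 PathHunter cells for 90 min at 37 C, with 57 uM final dopamine (EC100) defining full response. Beta-arrestin recruitment detected by chemiluminescent reagent, read after 1 h at ambient temperature.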
LDHA inh – qHTS assay for inhibitors of human lactate dehydrogenase. L-lactate dehydrogenase A chain (Homo sapiens), P00338. purified LDHA, NADH/diaphorase-resazurin fluorescence; stronger effect = lower value. activity change, % (values are at about 110 or 230 µM). 480,000 compounds, 0.15% hits. AID 1347041, 2019; in the data active = activity change below about -30%; inconclusive = mostly about -25% to -30%
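Remaining NADH was detected by diaphorase (0.133 mg/mL) converting 37 µM resazurin to fluorescent resorufin, read at 0 and 20 minutes. The preceding 5-minute room-temperature reaction used 2 nM LDHA, 0.2 mM sodium pyruvate and 0.06 mM NADH at pH 7.4.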
D2 ag-2 – HTS Assay for Allosteric Agonists of the Human D2 Dopamine Receptor: Primary Screen for Agonists | D(2) dopamine receptor (Homo sapiens), P14416 | HEK293 T-REx D2 cells, calcium flux agonist mode | activation, % at 2 µM | 340,000 compounds, 0.53% hits | AID 485358, 2010;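 active = activation over 3 SD above normal in the single-dose calcium agonist read, cut at about 30% in these data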
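In this primary screen, compounds producing a positive calcium signal within 180 s of addition to tetracycline-induced, force-coupled HEK293 Trex D2 cells are flagged; cells are dye-loaded with a no-wash calcium kit beforehand.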
D2 antag – HTS Assay for Allosteric Antagonists of the Human D2 Dopamine Receptor: Primary Screen for Antagonists; HEK293 TREx D2 cells, calcium flux, dopamine EC80; AID 485344, 2010; D(2) dopamine receptor (Homo sapiens), P14416; inhibition, % at 10 µM; 340,000 compounds, 2% hits; in the data active = inhibition above about 30%; inactive = below that, where a call was filed
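In this primary screen, negative modulation is detected by tracking calcium flux after an EC80 dopamine challenge in inducible HEK293 T-REx D2 cells preexposed to test compound for 180 s.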
D2 PAM-2 – Beta-Arrestin HTS for Positive Allosteric Modulators of the Human D2 Dopamine Receptor: Potentiators | D(2) dopamine receptor (Homo sapiens), P14416 | DiscoveRx D2 beta-arrestin cells, luminescence, 90 min; 100% = 57 uM dopamine signal | potentiation, % (no concentration beside the values) | 360,000 compounds, 0.23% hits; in the data active = potentiation above about 50%; inconclusive = mostly about 30% to 49%
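D2 cells co-treated with compound plus 50 nM dopamine (EC20) for 90 min at 37 deg C to detect potentiation. Beta-arrestin recruitment was read as enzyme-fragment luminescence after 1 h at ambient temperature. Full response was set by 57 uM dopamine.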
A number is an active result; 0 = inactive; ? = inconclusive; - = no result given; ! = repeats disagree.

SMILES	D2 PAM-1	D2 ag-1	LDHA inh	D2 ag-2	D2 antag	D2 PAM-2
Cc1cccc(N2CCN(C(=O)CNC(=O)C3CCCCC3)CC2)c1C	0	0	0	0	0	0
O=C(CSc1nnc(-c2ccc(Br)o2)n1Cc1ccccc1)c1ccccc1F	71.1	0	0	0	0	0
CC(NCc1ccc2c(c1)OCO2)C(=O)N1CCc2ccccc21 (stereo not drawn)	0	0	0	0	44	0
COc1ccc(NC(=O)N2CCN(S(=O)(=O)c3ccc4c(c3)NC(=O)C(C)O4)CC2)cc1 (stereo not drawn)	-	-	0	-	-	-
CN(C)S(=O)(=O)c1cccc(C(=O)NCCOC(=O)c2cc(F)c(F)cc2Cl)c1	0	0	0	0	34.2	0
CCN1CCN(CCOc2ccccc2-c2ccccc2)CC1	0	0	-34	0	87	0
CCCc1cc(=O)oc2cc(OCC(=O)O)c(Cl)cc12	-	-	0	-	-	-
Cc1cccc(NC(=O)c2cn(-c3ccccc3)nc2-c2ccccc2)c1	0	0	0	0	40	0
COc1ccc(NC(=O)c2ccc3c(c2)CCCC3)cc1	-	-	0	-	-	-
C=C(C)c1cccc(C(C)(C)NC(=O)NCc2ccncc2)c1	0	0	0	0	35	0
CC1(C)CC(=O)C2=C(C1)N1C(=C(C#N)C2c2ccc(Cl)cc2)N=C(N)c2ccccc21 (stereo not drawn)	0	0	0	0	0	0
Cc1ccc(NC(=O)c2ccc3c(c2)NC(=O)CS3)nc1	0	0	0	0	0	0
COc1ccc(C2C(C#N)=C(N)Oc3n[nH]c(C)c32)c(OCc2ccccc2Cl)c1 (stereo not drawn)	-	-	0	-	-	-
C/C(=N/NC(N)=S)C1=CC(C)(C)CCC1	-	-	0	-	-	-
Cn1c(-c2ccccc2)n[nH]c1=S	0	0	0	0	0	0
CCCCn1c(NCc2c[nH]c3ccccc23)nc2ccccc21	-	-	0	-	-	-
Cc1nn(Cc2ccccc2)c(C)c1NC(=O)c1ccc([N+](=O)[O-])cc1[N+](=O)[O-]	0	?	0	0	0	88
CCOc1cc(N2CCOCC2)c(OCC)cc1NC(=O)C1=COCCO1	0	0	0	0	39	0
CCOc1ccc2c(c1)cc(C(=O)Nc1ccccc1OCC)n2C	-	-	-33	-	-	-
O=C1C(=O)c2c(ccc3ccccc23)-c2ccccc21	-	?	0	-	-	58.8
O=C(CCSc1ccc(Cl)cc1)Nc1ccc(CSc2ccccc2)cc1	-	-	0	-	-	-
O=c1c(Cc2ccc(F)cc2)c(O)ccn1CCc1ccccn1	0	0	0	0	40.9	0
Cc1ccc(CCC(=O)Nc2cnc3ccccc3c2)cc1	-	-	0	-	-	-
Cc1ccc(-c2nn(CC(=O)NC(C)(C)C)c(=O)c3ccccc23)cc1S(=O)(=O)N(C)C	-	-	0	-	-	-
COc1ccc(CNc2nc(NCc3ccc(OC)cc3)n(C(=O)c3ccccc3[N+](=O)[O-])n2)cc1	0	0	0	0	31	0
SMILES	D2 PAM-1	D2 ag-1	LDHA inh	D2 ag-2	D2 antag	D2 PAM-2
COc1ccc(C(=O)/C=C/c2c(F)cccc2F)cc1CC(=O)O	-	-	0	-	-	-
Cc1cccc(NC(=O)c2ccc(NCC3CCCO3)c([N+](=O)[O-])c2)c1 (stereo not drawn)	0	0	0	0	0	0
Cc1cccc(CNC(=O)C2CCC(=O)N(C3CCCCCC3)C2)c1 (stereo not drawn)	0	0	0	0	0	0
Cc1cccc(C(=O)N2CCN(CCNC(=O)C(=O)Nc3ccccc3)CC2)c1	-	-	0	-	-	-
COc1ccc(S(=O)(=O)N(C)C)cc1NC(=O)Cc1cccs1	0	0	0	0	34	0
O=C1/C(=C/c2cccs2)SC(=S)N1NS(=O)(=O)c1ccccc1	0	0	0	0	0	0
Cc1ccc(C(=S)N2CCN(Cc3ccccc3)CC2)cc1	0	0	0	0	65	0
C/C(=N\Nc1ncnc2sc(C)c(C)c12)c1ccccn1	0	0	0	46.4	0	0
O=C(Nc1cccc(F)c1)Nc1ccccn1	0	0	0	0	87	0
O=C(C1CCN(Cc2cccs2)CC1)N1CCN(Cc2ccc3c(c2)OCO3)CC1	-	0	-32.5	0	0	0
O=C(O)C1=C[C@@H](c2ccc3c(c2)OCO3)C[C@@H](OCc2ccc(CO)cc2)O1	0	0	0	0	0	0
COc1ccc(/C=C/c2c(-c3ccc(OC)cc3)oc(=O)c3cc(OC)c(OC)cc23)cc1	-	0	0	-	-	0
COc1ccc(NC(=O)c2cnc(SC)nc2C(F)(F)F)c(OC)c1	-	-	0	-	-	-
Cc1cc(C)nc(SCCCNCc2ccc(Br)cc2)n1	0	0	0	0	59	0
CCCSc1oc(-c2ccccc2)nc1S(=O)(=O)c1ccccc1	-	-	0	-	-	-
Cc1ccc(N=Nc2c(N)[nH]n3c(=O)cc(-c4ccccc4)nc23)cc1	0	0	0	0	0	0
COc1cccc(/C=C2\Oc3cc(OS(C)(=O)=O)ccc3C2=O)c1	-	-	0	-	-	-
CC(=O)C1=NOC(CNC(=O)c2c(-c3ccccc3Cl)noc2C)C1 (stereo not drawn)	31.7	0	0	0	0	0
N=c1oc2c3c4c(cc2cc1C(=O)Nc1ccccc1)CCCN4CCC3	0	0	0	95	71	0
O=C(NCCc1cccc(Cl)c1)Nc1ccc(Cl)cc1F	-	-	0	-	-	-
O=C1/C(=C/C=C/c2ccco2)SC(=S)N1NS(=O)(=O)c1ccccc1	0	0	0	0	41.7	0
NC(=O)c1cn(CC(=O)NCCc2ccccc2F)c2ccccc12	-	-	0	-	-	-
CC1CCCN(C(=O)C2CCN(Cc3ccc(C(F)(F)F)cc3)CC2)C1 (stereo not drawn)	-	-	0	-	-	-
Cc1oc2cc(OC(=O)c3ccc4c(c3)OCO4)ccc2c(=O)c1-c1ccccc1	-	-	-30.3	-	-	-
COc1cccc(-c2cc(C(F)(F)F)n3ncc(C(=O)N4CCc5ccccc5C4)c3n2)c1	0	0	0	0	50.0	0
COc1ccccc1C/C(N)=N/OC(=O)c1cccc([N+](=O)[O-])c1	0	?	0	0	0	69.8
Cc1nnc(SCC(=O)Nc2ccc(S(N)(=O)=O)cc2)n(N)c1=O	-	0	-39	-	-	0
CCOC(=O)CSc1nc2c(sc(=S)n2-c2ccc(OCC)cc2)c(=O)[nH]1	0	0	0	0	0	0
